# From PubChem
# SARS PLP yeast = SARS-CoV PLP inhibition in yeast; S. cerevisiae expressing SARS-CoV PLpro, growth rescue; Potency, µM (titrated, usually from 32.9 µM), for inactives: top-dose activity, positive = growth rescue, usual class: activators; actives 0.19% (n = 330,000); AID 485353; calls by dose curve; note: potency is the fitted concentration of half-maximal effect; 0% is about no effect; nearly all actives have a fitted effect of over 55% in size
# Pf growth 96h = P. falciparum growth inhibition at 96 hour, primary screen for plastid delayed-death inhibitors; P. falciparum luciferase reporter growth, 96 h; Potency, µM (highest dose often 28.7 µM), inactives show at the highest dose activity change, negative = inhibition, usual class: inhibitors; actives 6.9% (n = 320,000); AID 504834; note: potency is the fitted concentration of half-maximal effect; % is set by controls: 0 for no effect and ±100 for the full control effect
#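 Infected RBCs, 2% Hct / 0.05% parasitemia final; luciferase-reporter P. falciparum; cpd 96 h, 37 C, 5% CO2; luciferase detection reagent; luminescence.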
# Shiga inhibitor = blocks Shiga toxin action in Vero cells | Vero cells, Shiga toxin protein synthesis inhibition reporter | actives 9.2% (n = 290,000) | inhibition, % at 38.7 µM | AID 2315; in the data active = inhibition mostly above about 28%, no sharp cut-off; inactive = mostly below about 43%; note: 0% is about no effect
# Cycloheximide cs = affects cycloheximide protein synthesis inhibition readout, counter-screen; max response, %; cell reporter, cycloheximide protein synthesis inhibition counterscreen; AID 2314; actives 12% (n = 300,000); in the data active = max response mostly above about 13%, no sharp cut-off; inactive = mostly below about 14%; note: read at 38.3 µM for the half of the compounds with a filed dose; 0% is about no effect
# Pf growth 48h = inhibits P. falciparum growth in the first generation, 48 h; P. falciparum luciferase growth in erythrocytes, 48 h; Potency, µM (doses to about 28.7 µM), without a hit: top-dose activity change, negative = inhibition, usual class: inhibitors; actives 5.9% (n = 310,000); AID 504832; note: potency is the fitted concentration of half-maximal effect; % is set by controls: 0 for no effect and ±100 for the full control effect
#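 Luminescence readout; reporter = integrated firefly luciferase in P. falciparum. RBC culture at 2% hematocrit, 0.1% parasitemia final, 37 C/5% CO2; decreased signal taken as growth inhibition.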
# AMA1 RON2 block = AMA1-RON2 (P. falciparum) interaction inhibition; actives 0.2% (n = 360,000); AID 720542; Potency, µM (highest dose often 58.2 µM), inactives show top-dose activity change, negative = inhibition, most hits filed as inhibitors; AlphaScreen AMA1-biotinylated RON2 peptide binding;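 note: potency is the fitted concentration of half-maximal effect; 0% = vehicle wells and -100% = peptide control; nearly all actives have a fitted effect of over 45% in size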
#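 AMA1 (3D7) with his tag at 25 nM final met compounds first, then biotinylated RON2 peptide at 25 nM; detection used donor plus acceptor beads, 10 µg/mL apiece, read by AlphaScreen after 30 min at room temperature.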
# * = called active by the depositor; ? = inconclusive; nt = no result given; [ ] = dose if it differs, or a comment. Most compounds without a hit are left out; they make up all but 19% or so of the library. Unless noted, calls come from the whole dose curve; as a rule, active = well fitted curve in the direction sought with a large enough effect; inconclusive = small, poorly fitted or top-dose-only effect, or another doubt; inactive = no such curve, though single readings can be large; an effect the other way counts as inactive or inconclusive.
SMILES,SARS PLP yeast,Pf growth 96h,Shiga inhibitor,Cycloheximide cs,Pf growth 48h,AMA1 RON2 block
CCOC(=O)N1CCN(c2ccnc3cc(Cl)ccc23)CC1,13%,2.3µM*,21,-3,2.6µM*,-3%
CC(C)CCN1C(=O)c2ccc(C(=O)OCn3nnc4ccccc4c3=O)cc2C1=O,-2%,9%,-10,-3,35%,8%
O=C1CS/C(=N/N=C/c2ccccc2)N1Cc1ccco1,-2%,42%,45*,25*,19%,-4%
CN1/C(=C\C(=O)COc2ccc3c(c2)OCO3)C(C)(C)c2ccccc21,-15%,-1%,11,11*,?,?
Clc1cccc(NCc2cn3cccnc3n2)c1,-8%,0%,18,27*,0%,-4%
COC(=O)c1ccc(C23CC4(C2)[C@H](CN(Cc2cccnc2)[C@@H]4c2ccccc2)C3c2ccccc2)cc1 (stereo partly specified),-6%,8.3µM*,-6,-3,7.4µM*,-16%
O=C(/C=C/c1ccc2c(c1)OCO2)Nc1nc2ccccc2s1,14%,-10%,62*,41*,324%,18%
Nc1nn(-c2ccccc2)c(N)c1N=Nc1cccc(F)c1,-3%,200%,88*,62*,142%,10%
CC(C)(C)NC(=O)c1ccc2c(c1)C(=O)N(C1CCCCC1)C2=O,-1%,20%,80*,48*,4%,-4%
CCC(C)c1ccc(NC(=O)N2CCN(C(=O)C3CCCO3)CC2)cc1 (stereo unspecified),0%,0%,-3,1,6%,13%
O=C(/C=C/c1ccccc1[N+](=O)[O-])N1CCN(C(=O)c2ccco2)CC1,0%,8%,-10,1,-16%,38%
Cc1ccc(NS(=O)(=O)c2ccc3c(c2)NC(=O)C(C)C(=O)N3)c(Cl)c1 (stereo unspecified),-1%,10%,-7,-3,7%,19%
C[C@H]1CCC[C@H](O)CCCCCc2cc(O)cc(O)c2C(=O)O1,2%,12µM*,-16,-2,?,7%
COC(=O)C1=C(c2ccccc2)C[C@@H]2CC[C@H]1N2C(=O)NCc1cccc2ccccc12,nt,nt,nt,nt,nt,-6%
COc1cccc(C(=O)Nc2ccc3c(cc2=O)[C@@H](NC(C)=O)CCc2cc(OC)c(OC)c(OC)c2-3)c1,0%,?,-5,-2,8.3µM*,3%
CCOc1ccc(Nc2ccc(S(=O)(=O)N3CCN(C)CC3)cc2[N+](=O)[O-])cc1OCC,0%,?,nt,nt,12µM*,?
O=S(=O)(Nc1c(O)ccc2ccccc12)c1ccc(F)cc1,nt,nt,nt,nt,nt,4%
CC(c1ccncc1)C(C)c1ccncc1 (stereo unspecified),6%,?,nt,nt,?,0%
COc1ccc(N2C(=O)c3ccccc3C2O)cc1 (stereo unspecified),-4%,169%,nt,20*,46%,-12%
Cc1ccsc1/C=C(\CC(=O)O)c1nc2ccccc2o1,-9%,44%,51*,22*,110%,7%
COC(=O)C1=C(c2cccc(C#N)c2)C[C@@H]2CC[C@H]1N2C(=O)NCCOc1ccccc1Cl,1%,?,nt,nt,13µM*,-3%
COc1ccc(CCCC(=O)Nc2ccccc2F)cc1,6%,-12%,109*,21*,41%,4%
CC(=O)c1cccc(OCC(O)CN2CC=C(c3ccccc3)CC2)c1 (stereo unspecified),5%,1.9µM*,-12,-1,?,-23%
Cc1ccc(NC2Sc3ccccc3NC2=O)cc1Cl (stereo unspecified),-3%,81%,26,13*,35%,-7%
COc1cc(C#CC#CCN2CCCCC2)ccc1O,-2%,20%,9,16,8.3µM*,?
SMILES,SARS PLP yeast,Pf growth 96h,Shiga inhibitor,Cycloheximide cs,Pf growth 48h,AMA1 RON2 block
CC1CCN(CCCOc2ccc(Br)cc2Cl)CC1,-5%,-11%,29*,22*,-22%,16%
O=C(CCc1ccc(S(=O)(=O)N2CCOCC2)cc1)N1CCN(Cc2ccc3c(c2)OCO3)CC1,-7%,3.3µM*,-9,-2,nt,-3%
COC(=O)C1=C(c2cccc(OCc3ccccc3)c2)C[C@@H]2CC[C@H]1N2C(=O)NCCOc1ccccc1Cl,5%,?,nt,nt,13µM*,-14%
CCOC(=O)c1nnsc1NC(=O)Nc1ccc(OC)cc1,2%,27%,-7,-3,4.1µM*,-10%
CCCCc1ccc(/C=C2/C(=O)ON=C2c2ccccc2)s1,11%,10µM*,-9,-1,-2%,-1%
COc1ccc(-n2ncc3c2CC(C)(C)CC3NC(=O)c2ccnn2C)cc1 (stereo unspecified),0%,36%,28,24,0%,-9%
CC1CCCN(C(=O)c2ccc3c(c2)OCO3)C1 (stereo unspecified),1%,52%,22,4,13%,0%
CCN1C(=O)N(S(=O)(=O)C(F)(F)F)[C@@H](c2ccccc2)C(C(=O)OC)=C1C,-10%,?,12,0,?,21%
Cc1cc(C)c2[nH]c3nc(SCC(=O)O)nnc3c2c1,3%,0%,-1,6,?,7%
O=C(Nc1ccccc1C(=O)N1CCCC1)c1ccc(Cl)cc1Cl,-1%,12µM*,-7,3,18%,-15%
Cc1ccc2nc(NC(=O)/C=C/c3ccc4c(c3)OCO4)sc2c1,9%,-18%,10,3,-11%,10%
Cc1cc(C(=O)CSc2n[nH]c(N)n2)c(C)n1-c1ccc2c(c1)OCO2,4%,12µM*,38,10*,-25%,-13%
COc1cccc(Oc2ccc(C(F)(F)F)cc2NC(=O)CCc2nc3ccccc3c(=O)[nH]2)c1,9%,1.7µM*,55*,43*,5.9µM*,-1%
CCCN(CCC)C(C(=O)Nc1cccc(OC)c1)c1ccccc1 (stereo unspecified),0%,13µM*,49,-1,?,-12%
Cc1cc(NC(=O)CSc2nc3ccccc3c(=O)n2CCCC(=O)NCc2ccccc2)n[nH]1,4%,33%,10,-3,?,58%
O=C1N(Cc2cccnc2)C[C@@H]2C[C@@H](c3cccc(Oc4ccccc4)c3)N3CCC[C@@]123,-5%,?,17,-2,?,3%
CC(C)C(=O)N1CCN(c2ccccc2NC(=O)c2ccco2)CC1,0%,30%,-6,-2,4.7µM*,3%
COCC(=O)OCC(=O)c1cc(C)n(-c2ccc(Br)cc2)c1C,-9%,?,-6,-4,-11%,-4%
COc1cc(C2C=C(c3cccs3)Nc3ncnn32)cc(OC)c1OC (stereo unspecified),-5%,-14%,28,-3,?,5%
Cc1ccc(C(=O)COC(=O)CN2C(=O)C3C4CCC(C4)C3C2=O)cc1[N+](=O)[O-] (stereo unspecified),-3%,39%,-1,1,-78%,4%
CC1Cc2ccccc2N1S(=O)(=O)c1cccc(C(=O)Nc2cccnc2)c1 (stereo unspecified),5%,?,-5,-2,8.3µM*,6%
COCc1cc(=O)n2c([nH]c3ccccc32)c1C#N,-2%,?,-16,6,0%,9%
COc1ccc(Cl)cc1NC(=O)C/C(C)=N/NC(=O)CCc1ccccc1,-4%,14%,-3,-2,1%,59%
c1csc(CN2CCNCC2)c1,-3%,10µM*,-16,2,16%,7%
